According to PubChem BioAssay (NCI):
Compounds without any hit were thinned out: in the full panel of roughly 83,000, 20% have a hit.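 For each line, cells grew in 96-well plates with the test compound present at a single concentration for 48 hours.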 Calls of active or inactive are those of the source. How the source made its calls: active means growth percent below 10; inactive means the rest.

How the values were obtained:
Test in all cases: NCI-60 one-dose screen, 48 h (100 = growth as untreated, 0 = no growth, -100 = all killed)
Details in all cases: 10 µM unless noted
SR leukemia = test system: SR leukemia
RPMI-8226 leukemia = test system: RPMI-8226 leukemia
OVCAR-8 ovarian = test system: OVCAR-8 ovarian
OVCAR-5 ovarian = test system: OVCAR-5 ovarian
OVCAR-4 ovarian = test system: OVCAR-4 ovarian
SK-OV-3 ovarian = test system: SK-OV-3 ovarian
IGROV1 ovarian = test system: IGROV1 ovarian
OVCAR-3 ovarian = test system: OVCAR-3 ovarian
HS 578T breast = test system: HS 578T breast
NCI/ADR-RES ovarian = test system: NCI/ADR-RES ovarian
T-47D breast = test system: T-47D breast
BT-549 breast = test system: BT-549 breast
MDA-MB-435 melanoma = test system: MDA-MB-435 melanoma
SW-620 colon = test system: SW-620 colon
MCF7 breast = test system: MCF7 breast
HCT-116 colon = test system: HCT-116 colon
HCC-2998 colon = test system: HCC-2998 colon
KM12 colon = test system: KM12 colon

Measured: growth

COc1ccc(Nc2ncccc2NC(=O)c2cn(Cc3cccc(Oc4ccccc4)c3)nn2)cc1OC
active: MDA-MB-435 melanoma 4.74%
inactive: SR leukemia 34.9% | RPMI-8226 leukemia 73.2% | OVCAR-8 ovarian 90.8% | OVCAR-5 ovarian 111% | OVCAR-4 ovarian 68.2% | SK-OV-3 ovarian 93.5% | IGROV1 ovarian 89.5% | OVCAR-3 ovarian 73.3% | HS 578T breast 72.9% | NCI/ADR-RES ovarian 77% | T-47D breast 49.2% | BT-549 breast 73% | SW-620 colon 73% | MCF7 breast 48.5% | HCT-116 colon 80.7% | HCC-2998 colon 88.1% | KM12 colon 57.6%

Cc1cccc(N2CCN(C(=S)c3ccc4c(c3)OCO4)CC2)c1
inactive: SR leukemia 16.9% | RPMI-8226 leukemia 20% | OVCAR-8 ovarian 27.6% | OVCAR-5 ovarian 50.3% | OVCAR-4 ovarian 66.6% | SK-OV-3 ovarian 19.2% | IGROV1 ovarian 31.3% | T-47D breast 32.9% | BT-549 breast 32.9% | MCF7 breast 12.5% | HCT-116 colon 13.6% | HCC-2998 colon 13.2% | KM12 colon 21.5%
active: OVCAR-3 ovarian -33.9% | HS 578T breast -27.7% | NCI/ADR-RES ovarian -18.6% | MDA-MB-435 melanoma -20.9% | SW-620 colon 8.2%

CCC(CC)(N(CC(=O)O)CC(=O)O)C(CC)(CC)N(CC(=O)O)CC(=O)O
inactive: SR leukemia 93.7% | RPMI-8226 leukemia 82.7% | OVCAR-8 ovarian 101% | OVCAR-5 ovarian 117% | OVCAR-4 ovarian 101% | SK-OV-3 ovarian 104% | IGROV1 ovarian 116% | OVCAR-3 ovarian 121% | HS 578T breast 118% | NCI/ADR-RES ovarian 107% | T-47D breast 96.3% | BT-549 breast 117% | MDA-MB-435 melanoma 126% | SW-620 colon 112% | MCF7 breast 100% | HCT-116 colon 110% | HCC-2998 colon 98.1% | KM12 colon 120%

CCOC(=O)n1cc(-c2nonc2-c2cn(C)c3ccccc23)c2ccccc21
inactive: SR leukemia 19.7% | RPMI-8226 leukemia 38.9% | OVCAR-8 ovarian 51.6% | OVCAR-5 ovarian 55.6% | OVCAR-4 ovarian 59.9% | SK-OV-3 ovarian 45% | IGROV1 ovarian 46.8% | OVCAR-3 ovarian 25.1% | HS 578T breast 29.3% | NCI/ADR-RES ovarian 15.2% | T-47D breast 40.6% | BT-549 breast 55.3% | SW-620 colon 18.8% | MCF7 breast 21.6% | HCT-116 colon 22.3% | HCC-2998 colon 60.9% | KM12 colon 29.1%
active: MDA-MB-435 melanoma -8%

CCOC(=O)c1c(-c2ccccc2)n2c(=O)cc(C)c3c(O)c(O)cc1c32
inactive: SR leukemia 22.4% | RPMI-8226 leukemia 36.5% | OVCAR-8 ovarian 29.1% | OVCAR-5 ovarian 70.1% | OVCAR-4 ovarian 15.4% | SK-OV-3 ovarian 76.3% | IGROV1 ovarian 61.2% | HS 578T breast 87.7% | NCI/ADR-RES ovarian 15.3% | T-47D breast 55% | BT-549 breast 89.8% | MDA-MB-435 melanoma 79.7% | SW-620 colon 55.4% | MCF7 breast 29.9% | HCT-116 colon 24.5% | HCC-2998 colon 61.3% | KM12 colon 64.3%
active: OVCAR-3 ovarian 0.992%

COC(c1ccc2ccccc2c1)C(C)C(F)F (configuration not stated)
inactive: SR leukemia 92% | RPMI-8226 leukemia 98.8% | OVCAR-8 ovarian 99.4% | OVCAR-5 ovarian 95.5% | OVCAR-4 ovarian 109% | SK-OV-3 ovarian 87.5% | IGROV1 ovarian 100% | OVCAR-3 ovarian 114% | HS 578T breast 116% | NCI/ADR-RES ovarian 107% | T-47D breast 90% | BT-549 breast 95% | MDA-MB-435 melanoma 96% | SW-620 colon 106% | MCF7 breast 109% | HCT-116 colon 87.7% | HCC-2998 colon 114% | KM12 colon 107%

N=C(N)c1ccc(-c2ccc(-c3ccc(F)cc3)s2)s1
active: SR leukemia -32.6% | RPMI-8226 leukemia -18.6% | OVCAR-8 ovarian -54.7% | OVCAR-5 ovarian -28.8% | OVCAR-4 ovarian -23.8% | IGROV1 ovarian -27.5% | OVCAR-3 ovarian -57.8% | NCI/ADR-RES ovarian -33.3% | T-47D breast -38.2% | MDA-MB-435 melanoma -88.7% | SW-620 colon -65.2% | MCF7 breast -67% | HCT-116 colon -57.3% | HCC-2998 colon -73.3% | KM12 colon -76.1%
inactive: SK-OV-3 ovarian 80.5% | HS 578T breast 84.6% | BT-549 breast 80%

COc1ccc2c(O)c(/C=C3\N=Nc4ccccc43)oc2c1C[C@H]1CCNC[C@H]1F
active: SR leukemia -23.4% | KM12 colon 2.5%
inactive: RPMI-8226 leukemia 60.4% | OVCAR-8 ovarian 61% | OVCAR-5 ovarian 35.4% | OVCAR-4 ovarian 57.6% | SK-OV-3 ovarian 69% | IGROV1 ovarian 62.7% | OVCAR-3 ovarian 66.4% | HS 578T breast 54.7% | NCI/ADR-RES ovarian 82.4% | T-47D breast 83.3% | BT-549 breast 71.2% | MDA-MB-435 melanoma 35.4% | SW-620 colon 15.6% | MCF7 breast 12.1% | HCT-116 colon 26.7% | HCC-2998 colon 49.7%

COc1cccc(/C=C/C(=O)c2cc3c(N)c(C(=O)Nc4ccccc4C)sc3nc2C)c1
active: RPMI-8226 leukemia -20.8% | OVCAR-8 ovarian -33.9% | OVCAR-3 ovarian 3.31% | MDA-MB-435 melanoma -26.3% | SW-620 colon 1.68% | MCF7 breast 7.39%
inactive: SR leukemia 10.8% | OVCAR-5 ovarian 87.2% | OVCAR-4 ovarian 70.9% | SK-OV-3 ovarian 104% | IGROV1 ovarian 19.4% | HS 578T breast 13.9% | NCI/ADR-RES ovarian 10.1% | T-47D breast 56.2% | BT-549 breast 37.8% | HCT-116 colon 41.8% | HCC-2998 colon 35.1% | KM12 colon 27.4%
